# Compounds with a hit are over-represented: about 4.1% of the library has one in this group of screens.
# AmpC no deterg: inhibitors of E. coli AmpC beta-lactamase without detergent | AmpC nitrocefin hydrolysis, absorbance 480 nm, 0.0001% Triton | Potency, µM (titrated, usually from 57.1 µM), inactives show top-dose activity change, negative = inhibition, usual class: inhibitors | actives 0.52% (n = 330,000);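 also: plate controls were no compound for no effect and no enzyme for full effect; nearly all actives have a fitted effect of over 20% in size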
# Target sequence (P00811 whole entry, looked up): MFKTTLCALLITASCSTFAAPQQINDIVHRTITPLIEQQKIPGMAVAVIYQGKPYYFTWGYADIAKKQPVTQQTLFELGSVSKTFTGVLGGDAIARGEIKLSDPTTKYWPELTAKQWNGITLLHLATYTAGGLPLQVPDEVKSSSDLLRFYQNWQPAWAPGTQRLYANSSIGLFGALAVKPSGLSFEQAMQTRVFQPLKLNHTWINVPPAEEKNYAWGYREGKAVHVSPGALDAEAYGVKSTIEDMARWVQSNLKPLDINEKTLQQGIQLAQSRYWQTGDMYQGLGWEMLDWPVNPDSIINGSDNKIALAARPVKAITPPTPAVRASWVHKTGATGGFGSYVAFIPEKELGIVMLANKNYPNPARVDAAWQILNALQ
#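 20 mM phosphate pH 7.0 + 0.01% (detergent screen) or 0.0001% Triton X-100; 5.3 nM AmpC reagent; cpd preinc 15 min RT; nitrocefin (800 uM stock) to start; A480 q20 s × 4 min; Activity was normalised to no-enzyme and no-compound control wells.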
# FMDV antiviral: blocks foot and mouth disease virus. Potency, µM (doses to about 57.9 µM), without a hit: at the highest dose activity change, negative = inhibition, usual class: inhibitors. AID 1159524. FMDV antiviral cell-based qHTS. actives 1.2% (n = 410,000); calls by dose curve; tested in HEK293T cells; also: read-out not given here; nearly all actives have a fitted effect of over 45% in size
# Sm TGR block: blocks Schistosoma mansoni thioredoxin glutathione reductase; Potency, µM (titrated, usually from 114 µM), inactives show top-dose activity change, negative = inhibition, most hits filed as inhibitors; actives 3% (n = 360,000); Q962Y6; AID 485364; purified TGR, DTNB reduction, TNB absorbance 405 nm; also: nearly all actives have a fitted effect of over 60% in size
#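 TGR 20 nM + NADPH 100 uM (dispensed conc.), cpd preinc 15 min RT; start with NADPH (500 uM addition) then DTNB (15 mM addition). Kinetic TNB absorbance, 405 nm filter. Four-parameter Hill fit across titration.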
# AmpC detergent: AmpC beta-lactamase inhibition with detergent present; actives 0.041% (n = 370,000); P00811; AmpC hydrolysis of nitrocefin, absorbance 480 nm, 0.01% Triton; AID 485294; Potency, µM (top dose mostly 114 µM), inactives show at the highest dose activity change, negative = inhibition, most hits filed as inhibitors;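 also: 0% = no-compound wells and -100% = no-enzyme wells; nearly all actives have a fitted effect of over 25% in size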
#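 AmpC (5.3 nM in the dispensed reagent) in 20 mM phosphate pH 7.0 with 0.01% (detergent screen) or 0.0001% Triton X-100 was preincubated with compounds for 15 min at room temperature. Nitrocefin was then added from an 800 uM solution, and hydrolysis was followed at 480 nm.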
# AMA1 RON2 block: AMA1-RON2 (P. falciparum) interaction inhibition; actives 0.2% (n = 360,000); Potency, µM (top dose mostly 58.2 µM), without a hit: at the top dose activity change, negative = inhibition, hits mostly inhibitors; AlphaScreen AMA1-biotinylated RON2 peptide binding;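 also: 0% = vehicle wells and -100% = peptide control; nearly all actives have a fitted effect of over 45% in size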
#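 AMA1 (3D7) with his tag at 25 nM final met compounds first, then biotinylated RON2 peptide at 25 nM; detection used donor plus acceptor beads, 10 µg/mL apiece, read by AlphaScreen after 30 min at room temperature.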
# The depositor's hits bear a star; u = inconclusive; x = no result given; [ ] = remark or other dose. Unless noted, calls follow the shape of the dose curve; as a rule, active = well fitted curve in the direction sought with a large enough effect; inconclusive = small, poorly fitted or top-dose-only effect, or another doubt; inactive = no such curve, though single readings can be large; an effect the other way counts as inactive or inconclusive. Unless noted, % is scaled to controls: 0 for no effect and ±100 for the full control effect; potency is read from the fitted curve at half-maximal effect.
SMILES,AmpC no deterg,FMDV antiviral,Sm TGR block,AmpC detergent,AMA1 RON2 block
COCC(=O)Nc1cc(C(=O)NC2CCCc3ccccc32)c2c(c1)nc(-c1ccncc1)n2C (stereo not drawn),x,-8.3%,x,x,x
Cn1c(-c2ccncc2)nc2cc(C(=O)N[C@H]3CCCCNC3=O)cc(NC(=O)C3CCC3)c21,x,-17.5%,x,x,x
CCCCCc1c(CC)ncn1CCc1ccccc1OC,x,39.8µM*,x,x,-12.7%
Cc1nn2c(N3CCCC3)c3c(nc2c1-c1ccccc1)CCC3,-8.6%,-12.5%,11.2µM*,-7.5%,14.9%
Cc1oc(-c2cccc(Cl)c2)nc1Cn1c(SCc2ccc(F)cc2)nc2cccnc21,x,-17.5%,3.0%,14.2%,x
COc1cccc(-c2nc3cc4c(cc3cc2CN(C(=O)c2csc(C)n2)C2CC2)CCC4)c1OC,x,14.1µM*,x,x,x
COc1ccc(Cn2cc([N+](=O)[O-])nc2C)cc1[N+](=O)[O-],-9.9%,0.2%,5.3%,1.2%,-17.5%
CCn1c(=O)cc(SCC(=O)N2CCN(Cc3ccc4c(c3)OCO4)CC2)c2ccccc21,162.8%,39.8µM*,-28.5%,4.2%,u
CN(CC(=O)NCCC1=CCCCC1)S(=O)(=O)c1ccc2c(c1)CCC(=O)N2,3.16µM*,-12.0%,-4.6%,u,6.5%
O=C1CC(CC(=O)N2CC3CCCC2C3)(c2cccc(F)c2)C(=O)N1Cc1cccnc1 (stereo not drawn),x,13.5%,x,x,x
Cc1cnc(CNc2cc(-c3ccoc3)ncn2)cn1,x,-22.9%,x,x,x
CCOc1ccc(C2c3c(oc4ccc(C)cc4c3=O)C(=O)N2c2nc(C)c(C)s2)cc1OC (stereo not drawn),x,-15.7%,-11.3%,-0.2%,x
COc1ccccc1-c1nc(S(=O)(=O)c2ccc(Cl)cc2)c(N2CCCCCC2)o1,x,0.8%,u,15.7%,x
CC(=O)C(C(C)=O)c1c(Cl)c(O)c(O)c2c(C(=O)c3ccccc3)coc12,-34.2%,u,2.51µM*,-14.7%,63.7%
O=C(NCc1cccnc1)c1ccc(-c2ccc(Cl)cc2)o1,14.7%,33.4%,0.0%,2.0%,1.9%
CCCCOC(=O)c1ccc(Nc2ncnc3c2cnn3-c2cccc(C)c2)cc1,x,-9.3%,10.9%,-5.4%,x
COc1ccc(C2=CC3=C(Br)C(=O)C(C)(O)C(=O)C3=CO2)cc1 (stereo not drawn),-25.6%,-14.6%,8.91µM*,-5.6%,-27.0%
S=C(NCc1cccnc1)Nc1cccc(Cl)c1,-21.4%,41.3%,31.6µM*,2.8%,-17.8%
CCC1=NN2C(=N)/C(=C\c3cccn3-c3ccc(C)c(C)c3)C(=O)N=C2S1,-50.6%,-24.7%,3.6%,u,-12.4%
COc1cc(=O)n2c(c1C(=O)NC(C)c1ccco1)CCN(C(=O)c1ccccc1SC)CC2 (stereo not drawn),x,23.1%,x,x,x
Cc1ccc(Nc2nnc(SCC(=O)c3ccc(O)cc3O)s2)cc1,11.2µM*,29.2%,-5.5%,-1.8%,7.9%
COc1ccc(-c2nc3cnc(N4CCNCC4)nc3n(Cc3cccs3)c2=O)cc1,x,2.4%,x,x,x
COc1ccc(C2=NO[C@@H]3C(=O)N(c4c(C)cccc4C)C(=O)[C@H]23)cc1OC,-8.3%,-25.8%,u,u,11.8%
CN1CCN(c2ccc(Cl)cc2NC(=O)CCN2C(=O)c3ccccc3C2=O)CC1,82.0%,-6.4%,39.8µM*,6.1%,9.6%
Cc1c2ccccc2cc[n+]1CCCS(=O)(=O)[O-],-3.7%,-10.1%,7.7%,u,u
SMILES,AmpC no deterg,FMDV antiviral,Sm TGR block,AmpC detergent,AMA1 RON2 block
S=C(Nc1ccc2nsnc2c1)N1CCCC1,-5.6%,84.6%,39.8µM*,-4.0%,13.0%
COc1ccc2cc(CNCCOCCOCCNCc3ccc4cc(OC)ccc4c3)ccc2c1,x,39.8µM*,x,x,-8.4%
Cc1ccc(-c2csc(/C(C#N)=C/c3ccccc3Cl)n2)cc1,x,23.5%,5.4%,16.3%,x
O=C(c1ccccc1)c1nn(-c2ccc(Cl)cc2)c(=O)cc1C(F)(F)F,-6.9%,28.2µM*,-3.7%,-5.0%,-8.1%
O=C(NCCc1c[nH]c2ccccc12)Nc1ccccc1C(F)(F)F,x,-29.5%,-0.8%,1.8%,x
COCc1c(C(=O)N2CCN(C3CCCC3)CC2)cnn1-c1nccc(-c2cccs2)n1,x,2.2%,x,x,x
Cc1nc(CS(=O)(=O)c2ccccc2)cc(Sc2ccccc2Cl)n1,u,14.9%,-0.4%,4.4%,-1.9%
CCS(=O)(=O)C1=NN2C(=N)/C(=C\c3ccc(OS(=O)(=O)c4ccccc4)cc3)C(=O)N=C2S1,-25.0%,-10.5%,44.7µM*,1.7%,83.2%
CCOc1cc2[nH]c(=S)n(CCCN(CC)CC)c(=O)c2cc1OCC,1.4%,-1.9%,6.31µM*,0.4%,2.2%
CN1C(=O)C(Cc2c[nH]c3ccccc23)C(=O)N(C)C1=O,13.2%,x,14.1µM*,u,x
COc1cc(C2CC(=O)Nc3c2c(C)nn3-c2nncc(-c3ccccc3)n2)cc(OC)c1OC (stereo not drawn),x,9.5%,-2.9%,0.8%,x
Cc1ccc(NC(=O)CSc2nnc(-c3ccc(Br)cc3)o2)c(C)c1,x,-10.3%,1.6%,8.5%,x
NC(=O)Nn1c(CCC(=O)O)ccc1-c1ccc(Cl)cc1,-9.4%,-14.3%,-32.2%,-13.2%,-5.3%
O=C(O)COc1ccc2c(c1)O/C(=C\c1ccco1)C2=O,-18.7%,-2.5%,22.4µM*,-5.2%,-2.4%
O=C(c1ccco1)N1CCN(c2nc(C(F)(F)F)nc3c2nnn3Cc2ccccc2)CC1,46.8%,14.1µM*,-7.7%,u,-18.3%
COc1cccc(-n2c(SC)nnc2C2CCN(Cc3nc4ccccc4s3)CC2)c1,x,-12.6%,x,x,x
N#CC1c2ccccc2-n2nncc2CN1Cc1cc(Cl)cc(Cl)c1 (stereo not drawn),x,8.91µM*,x,x,-5.9%
Cc1cccc(C(=O)OCc2cc(=O)n3ccsc3n2)c1,x,-13.2%,-0.9%,10.1%,x
c1ccc(C2CC(c3ccccc3)n3ncnc3N2)cc1 (stereo not drawn),-10.9%,x,-0.2%,u,-5.0%
CN(C)S(=O)(=O)c1ccc(C(=O)NCc2ccc3[nH]c4c(c3c2)CCCC4)cc1,28.2µM*,-20.3%,-13.3%,u,-18.5%
O=C(CSc1ccc(Cl)cc1)Nc1nnc(-c2cccc([N+](=O)[O-])c2)s1,-15.7%,-9.0%,44.7µM*,u,40.1%
Cc1c(C(c2ccccc2)c2c(C)n(C)n(-c3ccccc3)c2=O)c(=O)n(-c2ccccc2)n1C,17.1%,-3.2%,-15.8%,3.7%,-2.9%
Cc1ccc(C(=O)N2CCc3cc(CNC(=O)CSc4ccccc4)ccc32)cc1,x,5.5%,-4.7%,-5.3%,x
O=C(/C=C/c1ccccc1)CC(O)(c1ccccc1)C(F)(F)F (stereo not drawn),-27.8%,x,28.2µM*,1.6%,-6.2%
COc1ccccc1CNC(=O)CSc1nc2nc(C)c(Cc3ccccc3Cl)c(C)n2n1,x,0.0%,-4.8%,5.3%,x
Cc1ncc2c(c1CNS(=O)(=O)N(C)C)CCN(C(=O)/C=C/c1ccccc1)C2,x,8.0%,x,x,x
COc1ccc(C(c2nnnn2CCc2ccccc2)N2CCN(C)CC2)cc1OC (stereo not drawn),1.4%,3.5%,89.1µM*,-1.9%,-7.5%
COc1ccccc1CN1CCOc2ccc(CN3CCCCC3CO)cc2C1 (stereo not drawn),x,-3.3%,x,x,x

# Source: PubChem BioAssay
